Drawing on PubChem BioAssay (NCATS), this text covers Potency and outcome for 24 compounds.

Records with an inconclusive call do not appear. The source made the active and inactive calls. Calls follow the shape of the dose curve; as a rule, active = well fitted curve in the direction sought with a large enough effect; inconclusive = small, poorly fitted or top-dose-only effect, or another doubt; inactive = no such curve, though single readings can be large; an effect the other way counts as inactive or inconclusive.

A short description of test [1]: qHTS to identify inhibitors of the type 1 interferon - major histocompatibility complex class I in skeletal muscle: primary screen against the NCATS LOPAC collection (AID 1347405).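 Also: lytic HiBiT luminescence reporting HLA-B protein level.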 Also: potency is read from the fitted curve at half-maximal effect. In a few lines:
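Immortalized human C25cl48 myoblasts with HiBiT knocked into endogenous HLA-B*08:01 were stimulated with 4.0 ng/ml IFN-beta and given compounds in a 7-point, 1:4.3 titration from 46 uM final; after 24 hrs, lytic HiBiT luminescence was read.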

The nature of test [2]: qHTS for inhibitors of adenylyl cyclases using a fission yeast platform: a pilot screen against the NCATS LOPAC library (AID 1347410). Summed up:
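Inhibition of GNAS-stimulated AC9 activity in S. pombe was inferred from derepression of a PKA-repressed fbp1-GFP reporter, measured as cytometric fluorescence after 18 h at 30C with compounds at up to 57 µM.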

The nature of test [3]: qHTS to identify inhibitors of the type 1 interferon - major histocompatibility complex class I in skeletal muscle: primary screen against the NCATS Mechanism Interrogation Plate v5.0 (MIPE) Libary (AID 1347411). Also: nearly all actives have a fitted effect of over 65% in size. Also: potency is read from the fitted curve at half-maximal effect. Summed up:
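Immortalized human C25cl48 myoblasts with HiBit knocked into endogenous HLA-B*08:01 were stimulated with 4.0 ng/ml IFN-beta and exposed to compounds (11-point 1:3 titration, top 46 uM final) for 24 hrs at 37 C; HiBiT lytic luminescence measured.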
(In general: In qHTS, concentration-response curves come from the screen itself.)

The target of test [4] is Protein phosphatase 1D (Homo sapiens) (UniProt O15297). In words: RapidFire Mass Spectrometry qHTS Assay for Modulators of WT P53-Induced Phosphatase 1 (WIP1) (AID 1347424).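 Also: amount of dephosphorylated VEPPL-S-QETFS peptide product formed by WIP1; series mostly up to about 63 µM.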 In a few lines:
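WIP1 (10 nM final) was preincubated 1 h at room temperature with compounds in Tris-HCl pH 7.5, 30 mM MgCl2, TCEP, EGTA, BSA; 2 uM VEPPL-pS-QETFS phosphopeptide was added for 5 min, quenched with formic acid, and dephosphorylated product quantified by RapidFire MS.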

The target is the same in test [5]. In words: Rhodamine-PBP qHTS Assay for Modulators of WT P53-Induced Phosphatase 1 (WIP1) (AID 1347425). Summed up:
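WIP1 (5 nM final) was preincubated with compound for 1 hour at room temperature. It then dephosphorylated 10 uM VEPPL-pS-QETFS peptide in Tris-HCl pH 7.5 with 30 mM MgCl2. Released Pi was detected by 10 uM Rh-PBP fluorescence (ex 525/em 598 nm) read at 1-min intervals for 11 min, as delta f1 - f0.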

Test [6] is described as follows: Validation qHTS assay for inhibitors of Activation Induced Cytidine Deaminase (AID): UDG Counterscreen signal (AID 1347427). Also: potency is read from the fitted curve at half-maximal effect. Summed up:
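Counterscreen read of UDG activity (2 U/mL, 4/3x) in the FRET deamination format with AID (1 uM, 4/3x), DJC20/DJC23 substrates (250 nM, 4x), 4 h at room temperature. NaOH stop, fluorescence at 560 ex/665 em.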

For test [7], the target named is Single-stranded DNA cytosine deaminase (Homo sapiens) (UniProt Q9GZX7). In words: Validation qHTS assay for inhibitors of Activation Induced Cytidine Deaminase (AID): AID signal (AID 1347429). Also: potency is read from the fitted curve at half-maximal effect. In a few lines:
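AID and UDG were combined and compounds added at final up to 114 uM, then DJC20/DJC23 FRET substrate was added for 4 hr at room temperature. NaOH was then added for 30 min before fluorescence was read at 540/590 nm.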

Test [8] in a line: qHTS to identify inhibitors of the type 1 interferon - major histocompatibility complex class I in skeletal muscle: primary screen against the NCATS Pharmaceutical Collection (AID 1347407).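 Also: luminescence of HiBiT knocked into endogenous HLA-B as interferon-induced MHC class I level.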 Summed up: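 A qHTS format is used: 8-point, 1:5 compound series with 46 uM top final concentration, applied alongside 4 ng/ml IFN-beta to HLA-B*08:01-HiBiT knock-in myoblasts. Luminescence is measured after 24 h treatment.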

Sequence of Protein phosphatase 1D (Homo sapiens) (O15297 whole entry, looked up): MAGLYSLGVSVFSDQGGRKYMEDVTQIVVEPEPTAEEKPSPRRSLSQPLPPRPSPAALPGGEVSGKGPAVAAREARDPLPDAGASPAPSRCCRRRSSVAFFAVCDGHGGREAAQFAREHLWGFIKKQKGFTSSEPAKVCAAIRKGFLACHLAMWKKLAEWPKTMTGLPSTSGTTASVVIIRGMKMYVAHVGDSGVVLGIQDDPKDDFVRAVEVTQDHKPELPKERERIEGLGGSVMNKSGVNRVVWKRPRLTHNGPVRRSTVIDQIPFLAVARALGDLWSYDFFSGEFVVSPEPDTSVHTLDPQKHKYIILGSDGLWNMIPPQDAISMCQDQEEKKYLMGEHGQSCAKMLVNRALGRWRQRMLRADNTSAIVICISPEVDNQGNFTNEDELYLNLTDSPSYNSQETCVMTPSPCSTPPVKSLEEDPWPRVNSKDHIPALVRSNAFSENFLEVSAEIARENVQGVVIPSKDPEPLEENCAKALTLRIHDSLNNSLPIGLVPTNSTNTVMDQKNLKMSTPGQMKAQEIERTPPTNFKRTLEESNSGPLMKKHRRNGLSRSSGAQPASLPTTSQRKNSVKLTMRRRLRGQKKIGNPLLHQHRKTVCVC
Sequence of Single-stranded DNA cytosine deaminase (Homo sapiens) (Q9GZX7 whole entry, looked up): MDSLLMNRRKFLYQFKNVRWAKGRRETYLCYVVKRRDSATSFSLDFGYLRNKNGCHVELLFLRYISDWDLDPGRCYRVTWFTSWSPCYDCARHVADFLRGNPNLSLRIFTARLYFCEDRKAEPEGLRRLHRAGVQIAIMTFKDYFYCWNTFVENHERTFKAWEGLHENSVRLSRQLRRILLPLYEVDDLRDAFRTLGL

For `NS(=O)(=O)c1cc2c(cc1Cl)NCNS2(=O)=O`, the Potency result in test [1], in test [3], in test [4], in test [6] and in test [7] was “inactive” in each case. Further, the compound was called inactive in test [2] and in test [5].
Regarding `NCCS(=O)(=O)O`, the Potency result in test [1], in test [3], in test [4], in test [6] and in test [7] was “inactive” in each case. The result in test [2] and in test [5] was inactive.
Consider `Cn1cnc2c1c(=O)[nH]c(=O)n2C`, for which the Potency entry in test [1], in test [3], in test [4], in test [6] and in test [7] was “inactive” in each case. In addition, the call in test [2] and in test [5] was inactive.
On to `Cc1cc(C(C)(C)C)c(O)c(C)c1CC1=NCCN1`, for which the Potency result in test [1], in test [3], in test [4], in test [6] and in test [7] was “inactive” throughout. In addition, the call in test [2] and in test [5] was inactive.
Take `CCOC(=O)c1ncn2c1CN(C)C(=O)c1cc(F)ccc1-2`: the Potency result in test [1], in test [3], in test [4], in test [6] and in test [7] was “inactive” throughout. The call in test [2] and in test [5] was inactive.
Turning to `CCOC(=O)C(C)(C)Oc1ccc(Cl)cc1`, the Potency entry in test [1], in test [3], in test [4], in test [6] and in test [7] was “inactive” each time. Moreover, the outcome in test [2] and in test [5] was inactive.
For the compound `COc1ccccc1OCC(O)CN1CCN(CC(=O)Nc2c(C)cccc2C)CC1` (stereo not given), the Potency result in test [1], in test [3], in test [4], in test [6] and in test [7] was “inactive” throughout. Further, the result in test [2] and in test [5] was inactive.
For the compound `O=c1[nH]cc(F)c(=O)[nH]1`, the Potency result in test [1], in test [3], in test [4], in test [6] and in test [7] was “inactive” in each case. Besides, the result in test [2] and in test [5] was inactive.
Consider `Cn1ccc2cc3c(cc21)CCN3C(=O)Nc1cccnc1`, for which the Potency result in test [1], in test [3], in test [4], in test [6] and in test [7] was “inactive” each time. For the same compound, the call in test [2] and in test [5] was inactive.
As to `Cc1ccc(-c2cc(C(F)(F)F)nn2-c2ccc(S(N)(=O)=O)cc2)cc1`, in test [1], the Potency entry is “inactive”. Also, the result in test [2] was inactive.
On to `Nc1ccn([C@H]2CC[C@@H](CO)O2)c(=O)n1`, for which the Potency entry in test [1], in test [8], in test [4], in test [6] and in test [7] was “inactive” each time. The compound was classed as inactive in test [2] and in test [5].
As to `CCc1cccc2c3c([nH]c12)C(CC)(CC(=O)O)OCC3` (stereo not given), the Potency entry in test [1], in test [8], in test [4], in test [6] and in test [7] was “inactive” in each case. The compound was called inactive in test [2] and in test [5].
Turning to `CNCCCC12CCC(c3ccccc31)c1ccccc12`, the Potency result in test [1], in test [3], in test [4], in test [6] and in test [7] was “inactive” throughout. The result in test [2] and in test [5] was inactive.
For `CCCNCC(O)COc1ccccc1C(=O)CCc1ccccc1` (stereo not given), the Potency entry in test [1], in test [3], in test [4], in test [6] and in test [7] was “inactive” each time. Besides, the compound was classed as inactive in test [2] and in test [5].
As to `CN(C)CCCN1c2ccccc2CCc2ccc(Cl)cc21`, the Potency entry in test [1], in test [3], in test [4], in test [6] and in test [7] was “inactive” throughout. Further, the outcome in test [2] and in test [5] was inactive.
In the case of `CC(C(=O)O)c1cccc(C(=O)c2ccccc2)c1` (stereo not given), the Potency result in test [1], in test [3], in test [4], in test [6] and in test [7] was “inactive” each time. Besides, the outcome in test [2] and in test [5] was inactive.
Consider `O=C(CCCN1CCC(O)(c2ccc(Cl)cc2)CC1)c1ccc(F)cc1`, for which the Potency entry in test [1], in test [8], in test [4], in test [6] and in test [7] was “inactive” throughout. In addition, the compound was called inactive in test [2] and in test [5].
For the compound `O=C(c1ccc(OCCN2CCCCC2)cc1)c1c(-c2ccc(O)cc2)sc2cc(O)ccc12`, the Potency result in test [1], in test [3], in test [4], in test [6] and in test [7] was “inactive” throughout. For the same compound, the outcome in test [2] and in test [5] was inactive.
With `OCCN(CCO)c1nc(N2CCCCC2)c2nc(N(CCO)CCO)nc(N3CCCCC3)c2n1`, the Potency entry in test [1], in test [3], in test [4] and in test [7] was “inactive” each time. In addition, the compound was classed as inactive in test [2] and in test [5].
In the case of `NC(=O)NO`, the Potency entry in test [1], in test [3], in test [4], in test [6] and in test [7] was “inactive” in each case. For the same compound, the result in test [2] and in test [5] was inactive.
On to `C[C@](N)(Cc1ccc(O)c(O)c1)C(=O)O`, for which the Potency entry in test [1], in test [3], in test [6] and in test [7] was “inactive” each time. Also, the outcome in test [2] was inactive.
As to `CC(C)NCC(O)COc1ccc(CCOCC2CC2)cc1` (stereo not given), the Potency result in test [1], in test [3], in test [4], in test [6] and in test [7] was “inactive” in each case. Moreover, the call in test [2] and in test [5] was inactive.
Consider `CC(C)C(=O)Nc1ccc([N+](=O)[O-])c(C(F)(F)F)c1`, for which the Potency result in test [1], in test [3], in test [4], in test [6] and in test [7] was “inactive” throughout. In addition, the outcome in test [2] and in test [5] was inactive.
As for `O=C1c2c(O)ccc(O)c2C(=O)c2c(NCCNCCO)ccc(NCCNCCO)c21`, the Potency in test [1] is 2.24 µM (active); in test [3] it was 0.93 µM (active); in test [6], 31.6 µM (active); in test [7], 10 µM (active). In addition, the compound was called inactive in test [2] and in test [5]. In addition, in test [4], the Potency result was “inactive”.
